# Laboratory results from PubChem BioAssay AID720575 (National Center for Advancing Translational Sciences (NCATS), 2013).
# Some of the results follow. Entries that show only a call come without a potency. Records with an inconclusive call do not appear. The source made the active and inactive calls. Calls follow the shape of the dose curve; as a rule, active = well fitted inhibition curve with a large enough effect; inconclusive = small, poorly fitted or top-dose-only effect; inactive = no such curve, though single readings can be large or run the other way.
# Test: qHTS Assay for Inhibitors of Hepatitis C Virus (HCV): Confirmation Assay for Cherry-picked Compounds
# Conditions: Potency: inhibition
# Description: Hepatitis C virus (HCV) infects about 200 million people in the world. Many infected people progress to chronic liver disease including cirrhosis with a risk of developing liver cancer. To date, there is no effective vaccine for hepatitis C. Current therapy based on interferon is only effective in about half of the patients and is associated with significant adverse effects. The fraction of people with HCV who can complete a successful treatment is estimated to be no more than 10 percent. Recent development of direct-acting antivirals against HCV, such as protease and polymerase inhibitors, is promising but still requires combination with peginterferon and ribavirin for maximal efficacy. In addition, these agents are associated with high rate of resistance and many have significant side effects. Due to the lack of a culture system for infectious HCV, the search for new HCV drugs has been greatly hampered. […] High-throughput screening (HTS) with an infectious HCV system would cover the complete spectrum of potentially druggable targets in all stages of HCV lifecycle, and would have more biological relevance than other cell-based assays. […]
# Cells were plated in a 1536-wel tissue culture grade plates at a final concentration of 1,000 cells/well (3 uL volume). […] The luciferase activity was read for 15 sec using the PerkinElmenr ViewLux plate reader.
# Also: nearly all actives have a fitted effect of over 80% in size.
row,SMILES,Potency
1,CC[N+]1(C)CCCC(OC(=O)C(O)(c2ccccc2)c2ccccc2)C1 (configuration not stated),inactive
2,CC1=CC(=Cc2sc3ccccc3[n+]2C)C=C(C)O1,4.99 µM (active)
